# Compound activity from PubChem BioAssay.
# TRPM1 prom inh = inhibitors of MITF-dependent TRPM1 promoter reporter, primary screen, cell-based, SK-MEL-5, single point, luciferase; SK-MEL-5 TRPM1 promoter luciferase, 24 h; inhibition, % at 12.5 µM; 330,000 tested, 0.83% active; AID 488899, 2010;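 active = mean inhibition across replicates of 60% or more, whatever share of single replicates reaches that level; inconclusive = some that reach 60%, reason not given; inactive = mean inhibition across replicates below 60%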
# HIF-2a block = HIF-2a reporter inhibitors, primary screen, luminescence, 786-0 RCC cells; 786-0 RCC cells HIF-2a reporter, luciferase luminescence, overnight; 360,000 tested, 0.72% active; inhibition, % at 18.8 µM; AID 624352, 2012;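 active = inhibition of the luminescence signal of 40% or more relative to plate controls, in a single-dose primary screen at 18.75 µM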
# Peg3 prom inh = Peg3 promoter-driven luciferase inhibitors, primary screen, cell-based, HeLa, luciferase luminescence | 360,000 tested, 1.7% active | HeLa PEG-Prom luciferase reporter, overnight | inhibition, % at 20 µM;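 active = inhibition of at least 50% at 20 µM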
# Shn3 inh set2 = reduction of Shn3 3'UTR firefly luciferase signal, primary screen, Schnurri-3 inhibitor project, cell-based, Clone20 osteoblasts, set 2; Clone20 osteoblast Shn3 3'UTR firefly luciferase, 24 h; 360,000 tested, 0.52% active; inhibition, % at 12.5 µM;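 active = mean inhibition of at least 75% with every replicate also reaching 75%; inconclusive = mean inhibition at least 75% but some replicate below; inactive = mean inhibition below 75%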
# PAX8 reporter = inhibitors of PAX8-driven TPO luciferase reporter, primary screen, RMG-I cells, single concentration | SteadyGlo, 24 h | inhibition, % at 12.6 µM | 360,000 tested, 1.2% active | AID 652154, 2013;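 active = mean replicate inhibition at least 60% with every replicate also reaching 60%; inconclusive = only one of the two criteria is met; inactive = mean below 60% and not all replicates reaching 60%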;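 note: luciferase light reporting Pax8 driven TPO promoter activity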
# LMP1 NFkB inh = EBV LMP1-driven NF-kappaB luciferase reporter inhibitors, primary screen, cell-based, luminescence, single point | LMP1-induced NF-kappaB luciferase reporter cells | inhibition, % at 12.5 µM | 350,000 tested, 0.69% active | AID 504558, 2011; in the data active = inhibition above about 41%; inconclusive = no clear call, values can overlap the other calls
# Numbers stand for hits; i = inactive; ? = inconclusive; nt = not tested or not shown; ! = not active in a repeat. This is a sample that favours compounds with a hit; in the whole collection about 2.8% have one here.
SMILES,TRPM1 prom inh,HIF-2a block,Peg3 prom inh,Shn3 inh set2,PAX8 reporter,LMP1 NFkB inh
O=C(C[C@@H]1C=C[C@H](NC(=O)CCN2CCCCC2)[C@H](CO)O1)Nc1ccccc1,nt,nt,nt,nt,i,nt
COc1ccc(S(=O)(=O)Nc2ccc3c(c2)CC(=O)N([C@@H](C)CO)C[C@@H](C)[C@@H](CN(C)Cc2ccncc2)O3)cc1,nt,nt,nt,nt,i,nt
Clc1ccccc1C1=Nn2c(nnc2-c2ccncc2)SC1,i,i,i,i,nt,56
O=C(CCl)Nc1cccc(S(=O)(=O)NC2=NCCCCC2)c1,76,i,51,i,i,i
COc1ccc2[nH]c3c(N4CCN(Cc5ccc6c(c5)OCO6)CC4)ncnc3c2c1,i,i,55,i,nt,i
O=C(Cn1c(COc2ccc(Cl)cc2)nc2ccccc21)NCC(F)(F)F,i,i,i,i,i,i
C[C@H]1CN([C@@H](C)CO)C(=O)c2cc(-c3ccccc3)cnc2O[C@@H]1CN(C)C(=O)NC1CCCC1,nt,nt,nt,nt,i,nt
O=S(=O)(Nc1ccc(-c2ccc3nncn3n2)cc1)c1ccccc1F,i,i,51,i,i,i
COc1ccc(C(C#N)c2ccc(=O)[nH]n2)cc1 (centres undefined),i,i,i,i,i,52
O=C(c1cn(Cc2ccccc2)nc1-c1cccnc1)N1CCN(Cc2ccccc2)CC1,i,i,98.3,i,i,i
C[C@@H]1CCCCO[C@@H](CN(C)S(=O)(=O)c2ccc(Cl)cc2)[C@@H](C)CN([C@@H](C)CO)C(=O)c2cc(NC(=O)Nc3ccc(F)cc3)ccc2O1,nt,nt,nt,nt,i,nt
Cc1ccc(S(=O)(=O)N[C@H]2CC[C@@H](CC(=O)N3CCC(Cc4ccccc4)CC3)O[C@H]2CO)cc1,nt,nt,nt,nt,i,nt
O=C(Cc1cccnc1)N1CC(=O)N2[C@H](CO)[C@H](c3ccc(C#CC4CC4)cc3)[C@@H]2C1,nt,nt,nt,nt,i,nt
N#Cc1cc2c(nc1SCC(=O)Nc1sc3c(c1C#N)CCC3)CCC2,i,i,i,i,nt,i
CCN(Cc1ccccc1)S(=O)(=O)c1ccc(C(=O)N(CCCN(C)C)c2nc3ccc(F)cc3s2)cc1,91,i,i,i,i,i
O=C1NC(Cc2ccc(O)cc2)c2nc3ccc(Cl)cc3c(=O)n2-c2cc3ccccc3cc21 (centres undefined),nt,i,61,i,i,i
CCN1C(Nc2ccccc2)=NC[C@@H]1Cc1ccccc1,i,i,i,i,i,i
CN1c2ccc(Br)cc2[C@@H]2[C@@H](CCN2S(=O)(=O)c2ccccc2F)[C@@H]1CO,nt,nt,nt,nt,i,nt
C(=C\c1ccc(C2[C@@H]3CN(Cc4ccc5c(c4)OCO5)C[C@H]2N3)cc1)/c1ccccc1 (some centres undefined),nt,nt,nt,nt,81.0!,nt
CCOC(=O)N1CCN(C(=O)c2ccc3c(=O)n(Cc4ccc(Cl)cc4)c(=S)[nH]c3c2)CC1,i,i,i,i,nt,i
COC(=O)c1cc2n(n1)CCN(Cc1ccc(C)cc1)C2=O,i,i,i,i,nt,i
O=C(Nc1cccc(Cl)c1Cl)C1CC(=O)N(c2ccc(Br)cc2)C1 (centres undefined),i,i,i,87,nt,i
CC(C)CCn1c(Sc2nc3ccccc3o2)nc2c1c(=O)[nH]c(=O)n2C,i,i,i,i,i,57
C[C@@H]1CCCCO[C@@H](CN(C)CC2CC2)[C@H](C)CN([C@@H](C)CO)C(=O)c2cc(NS(=O)(=O)c3ccccc3)ccc2O1,nt,nt,nt,nt,i,nt
COc1ccc(N=C2S/C(=C\c3ccc(N4CCOCC4)o3)C(=O)N2CCc2c[nH]c3ccccc23)cc1,i,92,101,95,nt,i
SMILES,TRPM1 prom inh,HIF-2a block,Peg3 prom inh,Shn3 inh set2,PAX8 reporter,LMP1 NFkB inh
Cc1cc(N=Cc2c(O)ccc3cc(Br)ccc23)no1,i,i,i,i,i,56
COc1ccccc1CNC(=O)CCCc1cn(C)c2ccccc12,i,i,i,i,i,i
C[C@@H]1CN([C@H](C)CO)C(=O)c2cccc(NS(=O)(=O)c3cn(C)cn3)c2O[C@H]1CN(C)Cc1ccc(-c2ccccc2)cc1,nt,nt,nt,nt,i,nt
Cc1noc(C)c1S(=O)(=O)Nc1ccc2c(c1)C(=O)N([C@H](C)CO)C[C@H](C)[C@H](CN(C)S(=O)(=O)c1ccccc1)OCCCC[C@@H](C)O2,nt,nt,nt,nt,i,nt
CC(C)NC(=O)CN1C(=O)c2ccccc2S1(=O)=O,i,i,i,i,i,i
COc1ccc(/C=C2\SC(=S)N(CCC(=O)Nc3cccc(O)c3)C2=O)cc1,i,i,i,i,i,i
O=C(N/N=C/c1ccco1)c1ccc(N2CCCC2=O)cc1,i,i,i,i,i,i
O=C(Nc1cccc(Cl)c1)c1ccc2c(c1)SC1=NS(=O)(=O)CCN12,i,i,i,i,75,i
O=C(Nc1cccc([N+](=O)[O-])c1)c1cc2ccccc2cc1O,i,i,i,i,78,i
COc1ccc(S(=O)(=O)Nc2ccccc2-c2nnn(CC(=O)Nc3ccccc3OC)n2)cc1,i,i,i,i,i,i
O=C(Nc1cccc(F)c1)N1C[C@H]2[C@@H](c3ccccc31)[C@H](CO)N2C(=O)Cc1ccccn1,nt,nt,nt,nt,i,nt
C[C@@H]1CCCCO[C@H](CN(C)C)[C@@H](C)CN([C@@H](C)CO)C(=O)c2cc(NC(=O)CCC(F)(F)F)ccc2O1,nt,nt,nt,nt,i,nt
Nc1cc2c(cc1Br)[nH]c(=O)c1ccccc12,93,i,i,i,i,i
C[C@H](CO)N1C[C@H](C)[C@H](CN(C)S(=O)(=O)c2ccccc2)OCCCC[C@H](C)Oc2ccc(NS(=O)(=O)c3ccc(Cl)cc3)cc2C1=O,nt,nt,nt,nt,84,nt
CCN(CC(=O)Nc1ccc(NC(C)=O)cc1)C(=O)c1cccnc1Sc1ccc(C)c(C)c1,i,i,i,i,i,41
CC(C)NC(=O)N(C)C[C@@H]1OCCCC[C@H](C)Oc2ccc(NC(=O)Nc3ccc(C(F)(F)F)cc3)cc2C(=O)N([C@@H](C)CO)C[C@@H]1C,nt,nt,nt,nt,69,nt
COc1ccc(CNC(=O)c2cccc3c(-c4cccnc4)coc23)cc1OC,nt,i,i,88,i,nt
COc1cc(CNCCN2CCOCC2)ccc1OCc1ccc(Cl)cc1,i,i,i,i,nt,i
CC(=O)Nc1ccc(NC(=O)CCn2c(=S)oc3ccccc32)cc1,i,i,i,i,i,i
Cc1ccc(C)c(N2CCN(CCCNC(=O)Cn3cccc3C(=O)c3ccccc3C)CC2)c1,i,i,107,i,i,i
Cn1nnc2cc(C(=O)NC3CCCCC3)ccc21,i,i,i,i,nt,59
C[C@@H]1CN([C@@H](C)CO)C(=O)c2cc(NC(=O)Cc3ccccc3)ccc2O[C@@H](C)CCCCO[C@@H]1CN(C)C(=O)C1CCCCC1,nt,nt,nt,nt,i,nt
N#C/C(=N\Nc1cccc([N+](=O)[O-])c1)C(=O)c1ccc(Br)cc1,i,i,i,i,91,i
CN(C)CCOc1ccc2c(c1)C(=O)C(=Cc1ncc([N+](=O)[O-])n1C)C2,nt,i,103,i,99,i
CC(=O)N(C1=C(Cl)C(=O)c2ccccc2C1=O)C1CCCCC1,86,82,105,i,99,i
CCN1CCN(C(=O)c2cc(COc3ccc4ncccc4c3)on2)CC1,i,i,i,i,i,i
